# Laboratory results taken from PubChem BioAssay (NCI).
# About 83,000 compounds went through this panel and 20% of them were active in at least one assay; those are over-represented in the sample as a whole.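 Interpretation: 100, growth as untreated; towards 0, rising growth inhibition; 0, no net growth; 0 to -100, cell death. Compounds scoring below 10 were considered active.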 Unmarked numbers belong to inactive results. Active and inactive are the calls of the source.
# Key:
# Experiment in all cases: NCI-60 one-dose screen, 48 h (100 = growth as untreated, 0 = no growth, -100 = all killed)
# Conditions in all cases: 10 µM unless noted
# [1] = system: HCT-15 colon
# [2] = system: HT29 colon
# [3] = system: SNB-75 CNS
# [4] = system: SNB-19 CNS
# [5] = system: PC-3 prostate
# [6] = system: SK-MEL-5 melanoma
# [7] = system: UACC-62 melanoma
# [8] = system: LOX IMVI melanoma
# [9] = system: SK-MEL-28 melanoma
# [10] = system: SK-MEL-2 melanoma
# [11] = system: EKVX NSCLC
# [12] = system: SN12C renal
# [13] = system: UO-31 renal
# [14] = system: TK-10 renal
# [15] = system: ACHN renal
# [16] = system: CAKI-1 renal
# [17] = system: A498 renal
# [18] = system: CCRF-CEM leukemia
# [19] = system: MOLT-4 leukemia
SMILES,growth [1],growth [2],growth [3],growth [4],growth [5],growth [6] [%],growth [7],growth [8],growth [9],growth [10],growth [11],growth [12],growth [13],growth [14],growth [15],growth [16],growth [17],growth [18],growth [19]
COc1ccc(-c2cc(C(=O)N=Nc3c(O)[nH]c4ccc(Br)cc34)no2)cc1,100%,100%,66.1%,92%,95.8%,97.4,101%,96%,113%,97.6%,94.4%,93.6%,77.6%,124%,98.2%,84.1%,99.6%,102%,101%
O=S(=O)(Nc1ccc(I)cc1F)c1ccc(-c2cnc(C3CC3)o2)cc1,25.5%,15.9%,15.4%,62.8%,68%,62.8,32.8%,52.5%,61.7%,40.7%,68.5%,–,70.1%,88.6%,77.2%,40.9%,-10% (active),61.1%,37.5%
CON1C(=O)CC[C@]2(C)[C@H]3CC[C@@H]4C([C@@]5(C)CCC(=O)O5)CC[C@@]4(C)[C@]3(C)CC[C@H]2C1(C)C (stereo partly drawn),99.8%,94.6%,71.5%,96.5%,87.4%,98.4,87.2%,95.1%,107%,94.6%,–,95.2%,94.4%,97.8%,96.6%,75.7%,99.6%,96.9%,90.6%
Cc1nc2ccccc2n1C(=O)C[C@@H]1NC(=S)NC1=O,93%,105%,74.1%,98.3%,105%,100,97.1%,–,99.2%,113%,93.6%,103%,78.3%,90.9%,96.5%,91.5%,94.9%,109%,100%
N#Cc1c(-c2ccc(Cl)cc2)nc(N/N=C/c2cccc(Br)c2)nc1N1CCOCC1,8.41% (active),29%,76.8%,107%,61.2%,85.6,92.6%,79.8%,99.5%,94.5%,–,91.4%,51.2%,102%,71.5%,73%,-10.8% (active),50.3%,36.1%
Cc1nn(-c2cc(=O)[nH]c3ccccc23)c(N)c1C#N,106%,107%,82.4%,102%,96%,–,99.2%,98.4%,109%,103%,96.3%,101%,67.5%,112%,101%,87.5%,–,102%,106%
CSc1nc(-c2cccc(NC(=O)CCl)c2)c(C#N)c(=O)n1C,11%,-33.7% (active),54%,86.6%,77.5%,79.4,60.4%,-91.6% (active),87.3%,70.9%,70.8%,81%,–,117%,73.9%,83.7%,90.2%,-16.5% (active),14%
COc1cc(-c2nc3cc(Cl)c(Cl)cc3[nH]2)ccc1OCC(=O)N=Nc1c(O)[nH]c2ccccc12,64.4%,-23.1% (active),-90% (active),0.731% (active),-59.3% (active),–,-93.9% (active),–,-93.4% (active),-80.7% (active),–,-69.7% (active),93.5%,-12% (active),20%,-46.8% (active),-45.9% (active),-44.8% (active),-50.7% (active)
CSc1nc(Nc2cccc(NC(=O)CCl)c2)c(C#N)c(-c2cccc([N+](=O)[O-])c2)n1,17.5%,17.7%,30.5%,83.5%,30.5%,34.3,41%,-69.2% (active),102%,57.5%,–,34%,67.2%,137%,84.2%,52.2%,96.6%,-14.4% (active),1.11% (active)
O=C(/C=C/c1cccc([N+](=O)[O-])c1)c1ccc(O)c(CN2CCN(c3cc4c(cc3F)c(=O)c(C(=O)O)cn4C3CC3)CC2)c1,-40.1% (active),-23.6% (active),31.1%,47.2%,18.4%,46.1,53%,-93.5% (active),46.4%,88.3%,52.8%,32.5%,–,34.5%,8.06% (active),42.3%,97.2%,0.194% (active),2.37% (active)
N#CCCN=Nc1c(O)[nH]c2ccc([N+](=O)[O-])cc12,102%,101%,70.5%,100%,99.7%,99.2,93.2%,90.3%,112%,95.6%,91.3%,–,76.9%,108%,96.3%,86.1%,94.3%,103%,100%
COc1ccc(-c2nc3ccc(-c4nc5ccc(N6CCN(c7ccccc7)CC6)cc5[nH]4)cc3[nH]2)cc1OC,15.8%,-91% (active),45.6%,-1.62% (active),-31.5% (active),43.4,41.6%,-91.8% (active),-47.5% (active),89%,40.1%,52%,–,12.4%,44.8%,65.3%,88.4%,6.07% (active),-5.57% (active)
CCOc1cc2ncc(C#N)c(Nc3ccc(F)c(Cl)c3)c2cc1NC(=O)CC1CCSS1 (stereo not drawn),-71.1% (active),-72.5% (active),-72% (active),-34.5% (active),-72.6% (active),–,-66% (active),-81.2% (active),-79.1% (active),-49.2% (active),-55% (active),-55.9% (active),-92.4% (active),-74.2% (active),-90.7% (active),-73.4% (active),-53.7% (active),-20.2% (active),-47% (active)
CCCSc1ccc2nc(NC(=O)OC)[nH]c2c1,18.1%,2.84% (active),22.4%,29.9%,20.7%,–,27.6%,50.1%,53.7%,7.33% (active),58.2%,41.5%,45.5%,39.7%,48.6%,55%,-5.4% (active),10.6%,23.6%
Cc1oc(-c2ccc(Cl)cc2Cl)cc1C(=O)Nc1nccs1,85.6%,86.6%,84.4%,98.8%,96.6%,97.1,91.7%,79.1%,105%,102%,70.7%,–,82%,103%,62.5%,78.1%,102%,89%,94%
CSc1nc(NCCO)c(C#N)c(-c2cccc([N+](=O)[O-])c2)n1,98.7%,112%,72.8%,90.7%,94.7%,97.2,87%,91.6%,112%,113%,88.9%,90.4%,73.2%,120%,–,83.9%,72.6%,99.1%,99%
CC[C@H]1OC(=O)[C@H](C)[C@@H](O[C@H]2C[C@@](C)(OC)[C@@H](O)[C@H](C)O2)[C@H](C)[C@@H](O[C@@H]2O[C@H](C)C[C@H](N(C)C)[C@H]2O)[C@](C)(O)C[C@H](C)CN(C)[C@H](C)[C@@H](O)[C@]1(C)O,97.1%,102%,80.8%,93.4%,91%,–,98.3%,87%,114%,117%,86.5%,93.9%,78.9%,103%,96.5%,96.6%,–,120%,103%
